Measured values as given in PubChem BioAssay (NCATS).
Inconclusive results are not listed. The source made the active and inactive calls. Unless noted, calls follow the shape of the dose curve; as a rule, active = well fitted curve in the direction sought with a large enough effect; inconclusive = small, poorly fitted or top-dose-only effect, or another doubt; inactive = no such curve, though single readings can be large; an effect the other way counts as inactive or inconclusive.

Legend:
[1] = S16 Schwann cell PMP22 intronic element beta-lactamase assay (AID 624044; calls by dose curve; also: nearly all actives have a fitted effect of over 15% in size; also: potency is read from the fitted curve at half-maximal effect); conditions: S16 rat Schwann cells, PMP22 element beta-lactamase FRET, 24 h; ratio activity, negative = inhibition: at 38.3 µM (top of the series)
Summary of the method: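 Beta-lactamase reporter under a PMP22 intronic regulatory element in stable S16 rat Schwann cells; 24 h compound exposure. 460 nm blue signal normalized between DMSO (0%) and potassium clavulanate, with 535 nm FRET tracking viability; curves classed by r2 and response.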

3D7 = assay: qHTS profiling for inhibitors of Plasmodium falciparum proliferation (AID 504749); also: nearly all actives have a fitted effect of over 60% in size; also: potency is read from the fitted curve at half-maximal effect; conditions: P. falciparum in erythrocytes, SYBR Green DNA, 72 h; series mostly up to 28.7 µM
Summary of the method: (§1)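 Each compound contacts P. falciparum-infected red blood cells for 72 h at 37 C; lysis buffer (Tris, EDTA, saponin, Triton X, SYBR Green I) is added and fluorescence measured next morning; values normalized to controls.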

CP215 = assay: as above; conditions: P. falciparum in erythrocytes, SYBR Green DNA, 72 h; series mostly up to 28.7 µM
Summary of the method: as §1

CP266 = assay: as above; conditions: P. falciparum in erythrocytes, SYBR Green DNA, 72 h; series mostly up to 28.7 µM
Summary of the method: as §1

CP286 = assay: as above; conditions: P. falciparum in erythrocytes, SYBR Green DNA, 72 h; series mostly up to 28.7 µM
Summary of the method: as §1

DIV14 = assay: as above; conditions: P. falciparum in erythrocytes, SYBR Green DNA, 72 h; series mostly up to 28.7 µM
Summary of the method: as §1

DIV17 = assay: as above; conditions: P. falciparum in erythrocytes, SYBR Green DNA, 72 h; series mostly up to 28.7 µM
Summary of the method: as §1

DIV30 = assay: as above; conditions: P. falciparum in erythrocytes, SYBR Green DNA, 72 h; series mostly up to 28.7 µM
Summary of the method: as §1

HB3 = assay: as above; conditions: P. falciparum in erythrocytes, SYBR Green DNA, 72 h; series mostly up to 28.7 µM
Summary of the method: as §1

ICS = assay: as above; conditions: P. falciparum in erythrocytes, SYBR Green DNA, 72 h; series mostly up to 28.7 µM
Summary of the method: as §1

N140 = assay: as above; conditions: P. falciparum in erythrocytes, SYBR Green DNA, 72 h; series mostly up to 28.7 µM
Summary of the method: as §1

W2 = assay: as above; conditions: P. falciparum in erythrocytes, SYBR Green DNA, 72 h; series mostly up to 28.7 µM
Summary of the method: as §1

[2] = S16 Schwann cell viability assay (CellTiter-Glo assay) (AID 624031); conditions: S16 rat Schwann cells viability, 24 h; series mostly up to 57.5 µM;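 also: native untransfected S16 rat Schwann cells; cellular ATP luminescence as a viability measure; nearly all actives have a fitted effect of over 70% in size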
Summary of the method: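 Following overnight culture in 10% FBS DMEM, parental S16 rat Schwann cells are dosed for 24 h at 37 °C. Viability is read as CellTiter-Glo luminescence and expressed as % activity relative to DMSO (0%) and no-cell wells.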

[3] = S16 Schwann cell PMP22 intronic element firefly luciferase assay (AID 624032); conditions: S16 rat Schwann cells, PMP22 element FLuc, 24 h; series mostly up to 57.5 µM; also: nearly all actives have a fitted effect of over 30% in size; also: potency is read from the fitted curve at half-maximal effect
Summary of the method: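 Rat S16 Schwann cells stably carrying firefly luciferase driven by a PMP22 intronic element, in 10% FBS, treated 24 h at 37 C. ONE-Glo luminescence normalized to PTC124 control and DMSO (0%); curves classed by r2, magnitude and activity.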

CP237 = assay: qHTS profiling for inhibitors of Plasmodium falciparum proliferation (AID 504749); also: nearly all actives have a fitted effect of over 60% in size; also: potency is read from the fitted curve at half-maximal effect; conditions: P. falciparum in erythrocytes, SYBR Green DNA, 72 h; series mostly up to 28.7 µM
Summary of the method: as §1

CP194 = assay: as above; conditions: P. falciparum in erythrocytes, SYBR Green DNA, 72 h; series mostly up to 28.7 µM
Summary of the method: as §1

CP268 = assay: as above; conditions: P. falciparum in erythrocytes, SYBR Green DNA, 72 h; series mostly up to 28.7 µM
Summary of the method: as §1

CP269 = assay: as above; conditions: P. falciparum in erythrocytes, SYBR Green DNA, 72 h; series mostly up to 28.7 µM
Summary of the method: as §1

CP329 = assay: as above; conditions: P. falciparum in erythrocytes, SYBR Green DNA, 72 h; series mostly up to 28.7 µM
Summary of the method: as §1

ECU = assay: as above; conditions: P. falciparum in erythrocytes, SYBR Green DNA, 72 h; series mostly up to 28.7 µM
Summary of the method: as §1

Measured: Potency

COC(=O)C1[C@@H](OC)C(OC(=O)COc2ccc(OC)cc2)C[C@@H]2CN3CCc4c([nH]c5cc(OC)ccc45)[C@H]3C[C@H]12 (stereo not given in full)
active: 3D7 10 µM | CP286 11.2 µM | DIV14 7.57 µM | DIV17 6.75 µM | DIV30 8.49 µM | HB3 12.6 µM | ICS 5.01 µM | N140 11.2 µM | W2 8.49 µM
inactive: [1] | CP215 | CP266

CCC1OC(=O)C[C@H](O)C(C)[C@@H](O[C@@H]2OC(C)C(O)C(N(C)C)C2O)C(CCN2CC(C)CC(C)C2)CC(C)C(=O)/C=C/C(C)=C\[C@@H]1COC1OC(C)C(O)C(OC)C1OC (stereo not given in full)
active: CP237 5.01 µM | CP286 5.62 µM | ICS 10 µM | N140 10 µM | W2 1.07 µM
inactive: [2] | [3] | 3D7 | HB3

CC1=C(/C=C/C(C)=C\C=C\C(C)=C\C=C\C=C(C)\C=C\C=C(C)\C=C\C2=C(C)C[C@@H](O)CC2(C)C)C(C)(C)C[C@H](O)C1
inactive: [2] | [1] | CP194 | CP215 | CP268 | CP269 | CP329
active: CP237 11.2 µM | CP286 11.2 µM | DIV14 12 µM | DIV17 13.5 µM | ECU 14.1 µM | HB3 10 µM | ICS 1.12 µM | N140 7.08 µM | W2 8.49 µM

Cc1cnc(NC(=O)C2C(=O)c3ccccc3S(=O)(=O)N2C)s1 (stereo not given)
not listed: CP266
inactive: all other assays above

C[C@@H]1CC2[C@@H]3C[C@H](F)C4=CC(=O)C(Cl)=C[C@]4(C)[C@@]3(F)[C@H](O)C[C@]2(C)[C@@]1(O)C(=O)CO (stereo not given in full)
not listed: [1] | DIV14 | DIV17 | ICS | N140 | W2 | CP237 | ECU
inactive: all other assays above

C=C1CC2C3C=C(C)C4=CC(=O)CCC4(C)C3CCC2(C)[C@@]1(OC(C)=O)C(C)=O (stereo not given in full)
inactive: [1] | CP237 | CP329 | ECU | N140

O=C(NC(CO)C(O)c1ccc([N+](=O)[O-])cc1)C(Cl)Cl (stereo not given)
inactive: [2] | [3] | [1] | CP194 | DIV17 | DIV30 | ECU
active: CP269 3.01 µM

CCCCC(=O)OC1CCC2C3CCc4cc(O)ccc4C3CC[C@]12C (stereo not given in full)
active: N140 11.2 µM
not listed: DIV14 | DIV17 | ICS | W2 | [2] | [3]
inactive: all other assays above

Nc1nc(Cl)nc2c1ncn2[C@@H]1O[C@H](CO)[C@H](O)C1F (stereo not given in full)
active: [3] 0.907 µM | [1] 8.91 µM
inactive: all other assays above

Cc1cncc(C(=O)O)[n+]1[O-]
not listed: [1] | CP266 | N140 | ECU
inactive: all other assays above

C=C1N[C@]2(C(=O)COC(C)=O)[C@@H](C[C@H]3[C@@H]4CCC5=CC(=O)C=C[C@]5(C)[C@H]4[C@@H](O)C[C@@]32C)O1
active: W2 15.1 µM
inactive: [2] | [3] | [1] | CP237 | CP266 | DIV14 | DIV17 | ECU | HB3 | N140

C=C1CCC(O)C/C1=C/C=C1\CCC[C@]2(C)[C@@H]([C@H](C)/C=C/[C@H](C)C(C)C)CC[C@@H]12 (stereo not given in full)
active: [3] 36.1 µM
not listed: HB3 | ICS | N140 | W2 | ECU
inactive: all other assays above

CCC(=O)OC1C(N(C)C)CC(C)O[C@H]1O[C@H]1[C@H](C)[C@@H](O[C@H]2CC(OC)[C@@H](O)C(C)O2)[C@H](C)C(=O)O[C@@H](CC)[C@](C)(O)[C@@H](O)[C@H](C)C(=O)[C@@H](C)C[C@]1(C)O (stereo not given in full)
inactive: [3] | 3D7 | CP194 | CP237 | CP266 | CP268 | DIV14 | DIV30 | HB3
active: W2 6.75 µM

C=C1CC[C@H](O)C/C1=C/C=C1\CCC[C@]2(C)[C@@H]([C@H](C)CCCC(C)(C)O)CC[C@@H]12
inactive: CP194 | CP266 | CP268 | CP269 | CP329
active: DIV17 15.1 µM | DIV30 9.53 µM | ECU 12.6 µM | ICS 7.94 µM | N140 10 µM

C=CCN1CC(C(=O)N(CCCN(C)C)C(=O)NCC)CC2c3cccc4[nH]cc(c34)CC21 (stereo not given)
active: CP237 8.91 µM | CP286 12.6 µM | DIV14 15.1 µM | DIV17 13.5 µM | ICS 12.6 µM | W2 6.01 µM
inactive: CP194 | CP215 | CP266 | CP268 | CP269 | CP329 | DIV30 | HB3

O=C(O)C[CH2][Ge](=[O])[O][Ge](=[O])[CH2]CC(=O)O
not listed: 3D7
inactive: all other assays above

CCN(CC)CCOCCOC(=O)C(CC)(CC)c1ccccc1 (tested in a mixture with another compound)
inactive: [3] | 3D7 | ECU
active: DIV14 1.9 µM | DIV17 1.51 µM | W2 0.849 µM

C=C1CC[C@H](O)C/C1=C/C=C1\CCC[C@]2(C)[C@@H]([C@H](C)CC[C@@H](O)C(C)(C)O)CC[C@@H]12
active: CP237 10 µM | DIV14 13.5 µM | DIV17 13.5 µM | DIV30 13.5 µM | ECU 10 µM | ICS 10 µM | N140 8.91 µM | W2 12 µM
inactive: [2] | CP215 | CP266 | CP268 | CP269 | CP286 | CP329

CC1=C[C@@H](O)CC(C)(C)[C@@H]1/C=C/C(C)=C/C=C/C(C)=C/C=C/C=C(C)/C=C/C=C(C)/C=C/C1=C(C)C[C@H](O)CC1(C)C
active: 3D7 10 µM | DIV14 12 µM | HB3 11.2 µM | ICS 5.01 µM | N140 11.2 µM | W2 6.75 µM
inactive: [2] | CP194 | CP266 | CP268 | CP269 | CP286 | CP329

COc1ccc(CC(C)NCC(O)c2ccc(O)c(NC=O)c2)cc1 (stereo not given)
inactive: [1]

Oc1cc2cc(CCN3CCN(c4nsc5ccccc45)CC3)c(Cl)cc2[nH]1
inactive: [3] | [1] | CP194 | CP215 | CP266 | CP269 | CP329 | ECU
active: DIV14 6.75 µM | ICS 6.31 µM
